# Test results as given in PubChem BioAssay (NCI).
# This is part of a sample that, as a whole, favours compounds with a hit. Of some 83,000 tested, about 20% had one in any assay.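 Single-dose data. Exposure time 48 hours. Values below 10 considered active.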 Values without a mark were called inactive. Active and inactive are the calls of the source.
# Test system: NCI-H23 lung
# Test: NCI-60 one-dose screen, 48 h (100 = growth as untreated, 0 = no growth, -100 = all killed)
# Conditions: 10 µM unless noted
row,SMILES,growth
1,COc1cc(/C=C/C(=O)c2c(C)n([O-])c3ccc(Cl)cc3[n+]2=O)cc(OC)c1OC,81.7%
2,COc1ccc2ncccc2c1Cc1c(OC)ccc2ncccc12,80.1%
3,C=C1CC[C@@H]2[C@](C)(COC(C)=O)[C@H](OC(C)=O)CC[C@@]2(C)[C@@H]1CC(NCc1ccccc1)C1=CCOC1=O (stereo not given in full),57.4%
4,CCOC(=O)c1sc(NC(=O)COc2cccc(/C=C3\Cc4ccc(Cl)cc4C3=O)c2)nc1C,93.1%
5,O=C(Nc1cccc(-n2cc(-c3ccncc3)c(-c3cc(O)cc(Cl)c3)n2)c1)Nc1ccc(Cl)c(Cl)c1,-20.5% (active)
6,O=c1ccn(C2CC=C(CO)O2)c(=O)[nH]1 (stereo not given),91.9%
7,COC(=O)[C@H](Cc1cn(C)cn1)NC(=O)[C@@H](NC(=O)Nc1cc(C(F)(F)F)cc(C(F)(F)F)c1)C(C)C,-77.2% [100 µM] (active)
8,O=c1c2ccccc2c2nccn2c2cc(Cl)ccc12,72.6%
9,[N-]=[N+]=NCc1ncc(-c2ccc(C(F)(F)F)cc2)c(NC2CCCCCC2)n1,66.1% [50 µM]
10,CN(C)CCC(=O)Nc1ccc(-n2cc(-c3cccc(NC(=S)Nc4cccc(-c5cn(-c6ccc(NC(=O)CCN(C)C)cc6)nn5)c4)c3)nn2)cc1,89.1%
11,C/C(=C\CCc1ccoc1)CC/C=C(\C)CCCNc1ccc(F)cc1,100%
12,COP(=O)(OC)C(c1ccccc1)(c1ccccc1)c1ccccc1,104%
13,COc1cc(/C=C2\CN(S(=O)(=O)c3ccc(C)cc3)C/C(=C\c3cc(CN4CCOCC4)c(O)c(OC)c3)C2=O)cc(CN2CCOCC2)c1O,-57.1% (active)
14,CCCCCc1c(C)[nH]c(/C=C2\N=C(c3ccc[nH]3)C=C2Oc2ccccc2)c1C,-80.2% [100 µM] (active)
15,CCCCCCCSc1ncnc2[nH]ncc12,93.9%
16,COc1cccc(/C=N\NC(=O)c2ccncc2)c1O,58.5%
17,Cc1cc(=O)oc2cc(OCCn3c(C)nn(-c4ccc(Cl)cc4)c3=O)ccc12,45.8%
18,CC1CC=CCC1C1OCC(C)(C)CO1 (stereo not given),108%
19,O=C1CSC(c2ccccc2Cl)N1c1nnc(Cn2nnc3ccccc32)o1 (stereo not given),80.6%
20,O=C1Nc2ccc(C(=O)O)c(O)c2C1=O,107%

row,SMILES,growth
1,ICCC(c1ccccc1)(c1ccccc1)c1ccccc1,65.6%
2,O=C(Oc1cccc2ccccc12)c1ccccc1C(=O)c1ccccc1,93%
3,COc1ccc(C(=O)/C=C/c2ccc(C)cc2)cc1OC,78.3%
4,O=C(Nc1nc2c(C(F)(F)F)cccc2s1)c1cc(Cl)ccc1O,3.47% (active)
5,CCOC(=O)C1C(=O)NC(C(=O)OCC)(C(=O)OCC)C1CC (stereo not given),112%
6,O=C(CNC(=O)c1cccc2ccccc12)Nc1ccccc1Oc1cccc(O)c1,41.5% [5 µM]
7,CC(=O)Nc1c(Cl)cc2c(c1Cl)Cc1cc([N+](=O)[O-])ccc1-2,88%
8,COc1cc2c(cc1OC)C(CC1(O)CCCCC1)N(S(=O)(=O)c1ccc(C)cc1)CC2 (stereo not given),29.3% [100 µM]
9,NC(=O)NC1(C(=O)O)CCCC1,105%
10,COc1ccc(N2CCN(CC(=O)N3CCN(c4nnc(-c5ccc(Cl)cc5)c(-c5ccc(Cl)cc5)n4)CC3)CC2)cc1,81.7%
11,Oc1ccc(/C=N/Nc2nc3ccccc3s2)c(O)c1,56.8%
12,Nc1ccccc1-c1ccn[nH]1,110%
13,Nc1ccc2c(c1)Cc1cc(Cl)c(Cl)cc1-2,68.1%
14,O=C1C=CC(=O)N1c1ccccc1N1C(=O)C=CC1=O,115%
15,Clc1ccc2c(c1)C(Br)c1cc(Cl)cc(Cl)c1-2 (stereo not given),14.8%
16,NS(=O)(=O)c1ccc(-n2ncc3c(NC4CCCCC4)ncnc32)cc1,103%
17,COc1cccc(CCN2C(=O)CCC3=C2CCC3=O)c1,96.9%
18,O=C(C(=O)c1cc(Br)ccc1O)c1cc(Br)ccc1O,19.8%
19,O=CN1N=C(c2ccc(Cl)cc2)CC1c1cccc(Nc2ccnc3cc(Cl)ccc23)c1 (stereo not given),11.6%
20,CCN(CC)CCNCC(=O)Oc1ccc(/C=C/C(=O)CC(=O)/C=C/c2ccc(OC(=O)CNCCN(CC)CC)c(OC)c2)cc1OC,5.35% (active)

# Test system: NCI-H226 lung
# Test: as above
# Conditions: 10 µM unless noted
row,SMILES,growth
1,COc1cc(/C=C/C(=O)c2c(C)n([O-])c3ccc(Cl)cc3[n+]2=O)cc(OC)c1OC,80.7%
2,COc1ccc2ncccc2c1Cc1c(OC)ccc2ncccc12,80%
3,C=C1CC[C@@H]2[C@](C)(COC(C)=O)[C@H](OC(C)=O)CC[C@@]2(C)[C@@H]1CC(NCc1ccccc1)C1=CCOC1=O (stereo not given in full),11.4%
4,CCOC(=O)c1sc(NC(=O)COc2cccc(/C=C3\Cc4ccc(Cl)cc4C3=O)c2)nc1C,95.4%
5,O=C(Nc1cccc(-n2cc(-c3ccncc3)c(-c3cc(O)cc(Cl)c3)n2)c1)Nc1ccc(Cl)c(Cl)c1,14.5%
6,O=c1ccn(C2CC=C(CO)O2)c(=O)[nH]1 (stereo not given),95.7%
7,COC(=O)[C@H](Cc1cn(C)cn1)NC(=O)[C@@H](NC(=O)Nc1cc(C(F)(F)F)cc(C(F)(F)F)c1)C(C)C,-52.3% [100 µM] (active)
8,O=c1c2ccccc2c2nccn2c2cc(Cl)ccc12,155%
9,[N-]=[N+]=NCc1ncc(-c2ccc(C(F)(F)F)cc2)c(NC2CCCCCC2)n1,80.9% [50 µM]
10,CN(C)CCC(=O)Nc1ccc(-n2cc(-c3cccc(NC(=S)Nc4cccc(-c5cn(-c6ccc(NC(=O)CCN(C)C)cc6)nn5)c4)c3)nn2)cc1,135%
11,C/C(=C\CCc1ccoc1)CC/C=C(\C)CCCNc1ccc(F)cc1,88.5%
12,COP(=O)(OC)C(c1ccccc1)(c1ccccc1)c1ccccc1,83.8%
13,COc1cc(/C=C2\CN(S(=O)(=O)c3ccc(C)cc3)C/C(=C\c3cc(CN4CCOCC4)c(O)c(OC)c3)C2=O)cc(CN2CCOCC2)c1O,-40.2% (active)
14,CCCCCc1c(C)[nH]c(/C=C2\N=C(c3ccc[nH]3)C=C2Oc2ccccc2)c1C,-38.2% [100 µM] (active)
15,CCCCCCCSc1ncnc2[nH]ncc12,77.4%
16,COc1cccc(/C=N\NC(=O)c2ccncc2)c1O,61.8%
17,Cc1cc(=O)oc2cc(OCCn3c(C)nn(-c4ccc(Cl)cc4)c3=O)ccc12,50.1%
18,CC1CC=CCC1C1OCC(C)(C)CO1 (stereo not given),99.9%
19,O=C1CSC(c2ccccc2Cl)N1c1nnc(Cn2nnc3ccccc32)o1 (stereo not given),96.1%
20,O=C1Nc2ccc(C(=O)O)c(O)c2C1=O,104%

row,SMILES,growth
1,ICCC(c1ccccc1)(c1ccccc1)c1ccccc1,89.8%
2,O=C(Oc1cccc2ccccc12)c1ccccc1C(=O)c1ccccc1,105%
3,COc1ccc(C(=O)/C=C/c2ccc(C)cc2)cc1OC,74.4%
4,O=C(Nc1nc2c(C(F)(F)F)cccc2s1)c1cc(Cl)ccc1O,-3.02% (active)
5,CCOC(=O)C1C(=O)NC(C(=O)OCC)(C(=O)OCC)C1CC (stereo not given),97.7%
6,O=C(CNC(=O)c1cccc2ccccc12)Nc1ccccc1Oc1cccc(O)c1,58.6% [5 µM]
7,CC(=O)Nc1c(Cl)cc2c(c1Cl)Cc1cc([N+](=O)[O-])ccc1-2,85%
8,COc1cc2c(cc1OC)C(CC1(O)CCCCC1)N(S(=O)(=O)c1ccc(C)cc1)CC2 (stereo not given),57.6% [100 µM]
9,NC(=O)NC1(C(=O)O)CCCC1,111%
10,COc1ccc(N2CCN(CC(=O)N3CCN(c4nnc(-c5ccc(Cl)cc5)c(-c5ccc(Cl)cc5)n4)CC3)CC2)cc1,57.9%
11,Oc1ccc(/C=N/Nc2nc3ccccc3s2)c(O)c1,45%
12,Nc1ccccc1-c1ccn[nH]1,86.8%
13,Nc1ccc2c(c1)Cc1cc(Cl)c(Cl)cc1-2,92.3%
14,O=C1C=CC(=O)N1c1ccccc1N1C(=O)C=CC1=O,101%
15,Clc1ccc2c(c1)C(Br)c1cc(Cl)cc(Cl)c1-2 (stereo not given),14.4%
16,NS(=O)(=O)c1ccc(-n2ncc3c(NC4CCCCC4)ncnc32)cc1,91.5%
17,COc1cccc(CCN2C(=O)CCC3=C2CCC3=O)c1,97.4%
18,O=C(C(=O)c1cc(Br)ccc1O)c1cc(Br)ccc1O,90.9%
19,O=CN1N=C(c2ccc(Cl)cc2)CC1c1cccc(Nc2ccnc3cc(Cl)ccc23)c1 (stereo not given),24.4%
20,CCN(CC)CCNCC(=O)Oc1ccc(/C=C/C(=O)CC(=O)/C=C/c2ccc(OC(=O)CNCCN(CC)CC)c(OC)c2)cc1OC,21%
